# TGFb SMAD3 inh = TGF-b pathway inhibition. HepG2 CAGA-GFP TGF-b/SMAD3 reporter, GFP fluorescence, 18 h; TGF-beta stimulated, 500 pg/mL final. Potency, µM (highest dose often 46.1 µM), inactives show at the top dose activity, negative = inhibition, most hits filed as inhibitors. 410,000 tested, 1.2% active. AID 588855; note: potency is the fitted concentration of half-maximal effect; % is set by controls: 0 for no effect and ±100 for the full control effect; nearly all actives have a fitted effect of over 65% in size
#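 Inhibition was scored as loss of TGF-beta-induced (500 pg/mL final, 18 hours, 37 degrees C) GFP in HEPG2 cells carrying a CAGA-GFP reporter, in DMEM with 1% FBS. Well GFP was summed per cell; Activity was normalised to unstimulated and stimulated DMSO wells, then concentration-response fitting.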
# DT40 TDP1 no CPT = qHTS for Inhibitors of human tyrosyl-DNA phosphodiesterase 1 (TDP1): qHTS in cells in absence of CPT; DT40 Tdp1-/- hTDP1 cells, no CPT, ATP luminescence, 48 h; Potency, µM (top dose mostly 46.2 µM), for the others: top-dose activity change, negative = growth inhibition, actives largely listed as inhibitors; 420,000 tested, 15% active; note: potency is the fitted concentration of half-maximal effect; % is set by controls: 0 for no effect and ±100 for the full control effect; nearly all actives have a fitted effect of over 55% in size
#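 Readout: luminescence from CellTiter-Glo after 30 min in the dark at RT. Cells: DT40 Tdp1-/- with stable hTDP1, 400/well. Exposure: compounds alone, ≥48 hr, 37 °C.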
# TDP1 cell CPT = growth inhibition of DT40 Tdp1-/-;hTDP1 cells with camptothecin (screen for TDP1 inhibitors); Potency, µM (doses to about 46.2 µM), inactives show top-dose activity change, negative = growth inhibition, actives largely listed as inhibitors; 420,000 tested, 12% active; chicken DT40 Tdp1-/-;hTDP1 cells + 20 nM CPT, ATP luminescence, 48 h; note: potency is the fitted concentration of half-maximal effect; % is set by controls: 0 for no effect and ±100 for the full control effect; nearly all actives have a fitted effect of over 55% in size
#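 Chicken DT40 Tdp1-/- cells complemented with human TDP1, 400 cells/well, exposed to compounds plus 20 nM camptothecin for at least 48 h at 37 C; viability read as ATP content by CellTiter-Glo luminescence.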
# HepG2 viability = counter-screen for TGF-b inhibitors: cytotoxicity in HepG2 cells; 410,000 tested, 0.76% active; HepG2 CAGA-GFP viability, ATP luminescence, 18 h; AID 588856; Potency, µM (highest dose often 46.1 µM), for inactives: at the top dose activity change, negative = cytotoxicity, actives largely listed as cytotoxic; note: potency is the fitted concentration of half-maximal effect
#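 CellTiter-Glo luminescence gave cytotoxicity after 18 hours at 37 degrees C. The cells were HepG2 CAGA-GFP in 1% FBS DMEM, stimulated with 500 pg/mL TGF-beta after compound addition. %Activity was normalised to no-cell wells (complete cell-killing) and DMSO (no toxicity), and curves were fitted and classified.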
# IL-1B inflam inh = inhibitors of inflammasome signaling (IL-1 beta secretion); THP-1 LPS/ATP IL-1B secretion, AlphaLISA, 16 h; hits give low values; activity change, % at 57.5 µM; 360,000 tested, 4.7% active; AID 743279; in the data active = activity change below about -50%; inconclusive = mostly about -30% to -49%; note: % is set by controls: 0 for no effect and ±100 for the full control effect
#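 Secreted IL-1B measured by AlphaLISA bead assay after 16 h compound exposure of THP-1 cells; compounds (final up to 57.5 uM) added 1 h before LPS (250 ng/mL) and ATP (1.25 mM) stimulation; lower signal means less secretion.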
# S-ASM inh = human S-ASM enzyme inhibition; P17405; placental ASM, HMU-PC fluorogenic substrate, 60 min; Potency, µM (top dose mostly 57.5 µM), inactives show at the top dose activity change, negative = inhibition, most hits filed as inhibitors; 340,000 tested, 0.006% active; note: potency is the fitted concentration of half-maximal effect
# Target sequence (P17405 47-631 limits assumed): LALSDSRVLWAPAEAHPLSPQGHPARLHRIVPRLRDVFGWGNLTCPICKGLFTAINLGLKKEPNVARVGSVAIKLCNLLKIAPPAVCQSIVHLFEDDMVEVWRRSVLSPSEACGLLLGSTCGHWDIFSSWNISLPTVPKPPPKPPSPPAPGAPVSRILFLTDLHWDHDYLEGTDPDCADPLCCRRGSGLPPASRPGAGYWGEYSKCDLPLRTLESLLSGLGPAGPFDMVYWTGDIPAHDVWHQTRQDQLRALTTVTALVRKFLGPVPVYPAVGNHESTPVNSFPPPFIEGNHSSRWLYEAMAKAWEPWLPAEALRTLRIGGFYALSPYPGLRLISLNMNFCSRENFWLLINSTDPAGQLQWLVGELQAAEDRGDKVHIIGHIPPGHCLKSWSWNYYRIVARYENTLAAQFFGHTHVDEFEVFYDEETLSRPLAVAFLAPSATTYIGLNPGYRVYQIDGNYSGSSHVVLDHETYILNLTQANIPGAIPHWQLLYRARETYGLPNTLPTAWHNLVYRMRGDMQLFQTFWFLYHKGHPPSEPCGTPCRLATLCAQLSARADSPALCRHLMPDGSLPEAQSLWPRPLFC
#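 Human placenta-derived ASM enzyme was preincubated with compound for 10 minutes at room temperature, then given fluorogenic substrate HMU-PC0 (9 uM final) for 60 minutes at 37 °C; a pH 10 stop preceded fluorescence reading at Ex 386/Em 447 nm.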
# An asterisk follows results filed as active; i = inactive; u = inconclusive; x = no result shown. A selection: hits, their analogues and other compounds. The true share with any hit is near 19%. Unless noted, calls come from the whole dose curve; as a rule, active = well fitted curve in the direction sought with a large enough effect; inconclusive = small, poorly fitted or top-dose-only effect, or another doubt; inactive = no such curve, though single readings can be large; an effect the other way counts as inactive or inconclusive.
SMILES,TGFb SMAD3 inh,DT40 TDP1 no CPT,TDP1 cell CPT,HepG2 viability,IL-1B inflam inh,S-ASM inh
CCOc1cc(/C=C2/SC(=S)NC2=O)ccc1OC(=O)c1ccco1,14%,12µM*,23µM*,-27%,-51*,-7%
O=C(NC1CCCC1)c1ccc(CSc2nc3cccnc3n2Cc2ccccc2F)cc1,u,21µM*,u,-36%,x,x
COc1cc(C(=O)N2CCN(Cc3ccc4c(c3)OCO4)CC2)cc(OC)c1OC,0%,-5%,-1%,-5%,7,1%
CCC(=O)c1ccc(N2CCN(C(=O)c3ccccc3Br)CC2)c(F)c1,28%,10µM*,u,-20%,-55*,0%
O=C(CNC(=O)OCc1ccccc1)NCC(=O)NC(Cc1c[nH]c2ccccc12)C(=O)O (stereo not drawn),24%,-4%,-3%,3%,25,x
Cc1cc(N/N=C/c2ccc(O)cc2O)nc(-n2nc(C)cc2C)n1,-26%,0.29µM*,0.23µM*,-43%,53,17%
COc1cccc(NC(=O)c2ccc(NCCCN3CC(C)CC(C)C3)c([N+](=O)[O-])c2)c1 (stereo not drawn),-19%,u,0%,-12%,-7,-9%
COCCNC(=O)C[C@@H]1C[C@H]2c3cc(NC(=O)Nc4ccc(F)cc4)ccc3O[C@H]2[C@H](CO)O1,-3%,8.2µM*,u,-17%,3,x
O=C(CSc1cn(CCNC(=O)c2ccc3ccccc3c2)c2ccccc12)NCc1ccco1,u,u,16µM*,-34%,u,-23%
COc1ccc(Cl)cc1NC(=O)Cn1nc(C(F)(F)F)c2c1CCC2,u,u,u,-7%,x,x
CCCCNC(=S)N/N=C/c1cc(C)ccc1C,-19%,6.5µM*,5.2µM*,0%,16,-3%
CC(=O)c1ccc(NC(=O)/C(=C\c2ccccc2)NC(=O)c2ccco2)cc1,8%,-4%,-4%,2%,-10,1%
COc1ccc(C(C)(O)c2nc(-c3ccc4ccccc4c3)cs2)cc1 (stereo not drawn),u,u,u,-104%,6,x
COc1ccc(NC(=O)c2cc([N+](=O)[O-])ccc2NC(=O)CNCc2ccccn2)c(OC)c1,5%,13µM*,u,-1%,-8,-1%
Cc1ccc(NC(=O)CSc2nc(C)cc(C)c2C(=O)Nc2cccc(C)c2)cc1,-10%,u,-29%,-21%,x,x
CCCCN1CC[C@H]2C=CC[C@@H](C(=O)Nc3ccc(Cl)cc3Cl)[C@H]2C1=O,u,u,16µM*,-9%,-19,1%
CCn1cc(CN2CCN(C)C(CCO)C2)c2ccccc21 (stereo not drawn),4%,8%,3%,-6%,4,-1%
O=C(NCCc1ccc(F)cc1)c1coc(=O)c(Br)c1,u,0.92µM*,0.13µM*,-46%,-91*,65%
c1ccc(Cn2c(-c3ccccc3)c[n+]3c2SCCC3)cc1,-10%,2.3µM*,2.9µM*,-15%,-21,4%
CCOC(=O)C1=CNS(=O)(=O)NC1c1ccc(C[C@H](NC(=O)CNC(=O)CCc2ccccc2)C(N)=O)cc1 (stereo partly drawn),11%,-2%,-1%,-11%,22,43%
O=C(NNC(=S)Nc1ccccc1)c1ccc2ncccc2c1,10%,-24%,0%,8%,-11,-2%
Cn1c(N2CCOCC2)c(/C=N/OC(=O)c2ccc(F)cc2)c2ccccc21,-9%,2.9µM*,3.7µM*,-14%,42,-2%
O=C(NNC1=Nc2ccccc2SC1)c1cccc([N+](=O)[O-])c1,u,23µM*,16µM*,-1%,53,-2%
COc1cc(NC(=O)CCn2cnc3ccccc3c2=O)cc(OC)c1,2%,u,-17%,-1%,x,x
Cc1ccc(CNc2ccc(N3CCN(C)CC3=O)cc2)cc1,0%,x,x,-9%,x,0%
SMILES,TGFb SMAD3 inh,DT40 TDP1 no CPT,TDP1 cell CPT,HepG2 viability,IL-1B inflam inh,S-ASM inh
Cc1ccccc1OCC(=O)NNC(=O)C1CCN(c2ncnc3sc(C)c(C)c23)CC1,u,26µM*,23µM*,-8%,7,-3%
Cc1nc2nc(SCC(=O)N(C)Cc3ccccc3)nn2c(C)c1Cc1ccccc1Cl,u,u,u,-40%,x,x
CCc1ccc(OCC(=O)NC(C)C)cc1,8%,6%,7%,7%,-20,-2%
CCOc1cc(CNn2cn[nH]c2=S)cc(Cl)c1OCc1ccccc1F,u,15µM*,u,-50%,0,-7%
COc1cccc(N(C(=O)c2snc(C(N)=O)c2N)C(C(=O)NCC2CCCO2)c2ccc(F)cc2)c1 (stereo not drawn),-1%,u,u,2%,0,i
COC(=O)C1CCN(C(=O)c2ccc(SC)cc2OC)CC1,-14%,-4%,7%,2%,-6,-5%
O=C(CCCN1C(=O)/C(=C/c2ccc(F)cc2)SC1=S)NC1CCS(=O)(=O)C1 (stereo not drawn),-14%,u,18µM*,-28%,19,-15%
Cc1ccc(/C=N/NC(=O)c2cc(-c3ccccc3)nc3ccccc23)o1,-20%,9.2µM*,18µM*,-25%,41,-4%
CC1=C(c2ccc(C(C)C)cc2)S(=O)(=O)NC1=NCc1ccccc1Br,-2%,13µM*,u,-35%,x,x
COc1ccc(NC(=O)CSc2cn(CCNC(=O)c3ccc(OC)cc3)c3ccccc23)cc1,u,26µM*,u,0%,x,x
FC(F)(F)c1ccccc1Cc1c(C2CCCCC2)nc2ccc(Cl)cn12,u,u,u,-31%,-21,x
COc1cccc(C2=NN(C(=O)c3cccs3)C(O)(C(F)(F)F)C2)c1 (stereo not drawn),u,18µM*,u,7%,-72*,-7%
C=CCn1c2ccccc2c(=O)c2cc(C#Cc3cc(OC)cc(OC)c3)ccc21,5%,u,16µM*,4%,0,i
COc1ccc(Cl)cc1NC(=O)C1COc2ccccc2O1 (stereo not drawn),-12%,u,-30%,-18%,0,-1%
COc1ccccc1NC(=O)Cc1nnc(SCC(=O)NC2=NCCS2)n1C,24%,-26%,8%,1%,23,3%
COc1ccc(C2(c3ccc(OC)cc3)NC(=O)N(CC(=O)N(C)C3CCC(C)CC3)C2=O)cc1 (stereo not drawn),u,-14%,-27%,12%,-56*,-5%
O=C(Cc1c(F)cccc1Cl)Nc1cc(S(=O)(=O)N2CCCCC2)ccc1N1CCOCC1,-21%,16µM*,u,-10%,-16,-2%

# Bioassay records as filed in PubChem.
